High-throughput results (PubChem)
eIF4H inh: inhibitors of RNA binding by human eIF4H; Q15056; eIF4H fluorescence polarization binding assay; inhibition, % at 35 µM; actives 0.94% (n = 290,000); AID 2012;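 also: calls also rest on retests at 20 µM and on dose response follow-up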
eIF4E 4G PPI: blocks eIF4E binding to eIF4G; TR-FRET eIF4E-eIF4GI(517-606) binding, 2 h; inhibition, % at 21.7 µM; actives 0.37% (n = 220,000);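 active = inhibition above about 30%, limit read from the data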;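 also: 0% = full FRET control wells and 100% = background wells lacking eIF4GI fragment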
PABP polyA inh: blocks human PABP binding to poly(A) RNA; inhibition, % at 35 µM; P11940; actives 1% (n = 290,000); fluorescence polarization; AID 2014;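 also: calls also rest on retests at 20 µM and on dose response follow-up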
PABP1 MLLE inh: inhibitors of microRNA-mediated deadenylation, human PABP1 MLLE binding. actives 0.36% (n = 360,000). P11940. inhibition, % at 20 µM. GST-MLLE / FITC-PAM2 fluorescence polarization; in the data active = inhibition above about 35%, passing the limit was not always enough;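 also: plate controls were DMSO wells with GST-MLLE for no effect and wells lacking GST-MLLE protein for full effect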
PERK inh: blocks human PERK kinase; Q9NZJ5; CHO PERK-DD fusion, SEAP luminescence translation reporter; inhibition, % at 5.6 µM; actives 0.17% (n = 220,000);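 active = inhibition above the mean inhibition of all tested compounds plus 3 SD, set separately per screening campaign, cut at about 2.9% in these data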;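 also: PERK kinase domain activated by AP20187 dimerizer at 100 nM; 0% = DMSO with dimerizer and 100% = rapamycin at 8.4 µM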
Numbers without * were called inactive; [ ] = dose if it differs, or a comment. The list is not random: actives were taken first. Their share in the collection is about 1.6%. Unless noted, no rule for the calls is given here.

What do the screens show for `Brc1cccc(C2Nc3cccc4cccc(c34)N2)c1`?
eIF4H inh: 46; PABP polyA inh: 19; PABP1 MLLE inh: 14

How did Cc1ccc(C)c(N2CCN(C(=O)c3ccc4nc(-c5ccco5)c(-c5ccco5)nc4c3)CC2)c1 do in these assays?
eIF4H inh: 86*; eIF4E 4G PPI: 2; PABP polyA inh: 25; PABP1 MLLE inh: 26; PERK inh: 0

How did CCCc1ccc(OCc2ccccc2)c2c(=O)cc(C(=O)OCC)oc12 do in these assays?
eIF4H inh: 1; eIF4E 4G PPI: 11; PABP polyA inh: 2; PABP1 MLLE inh: 0; PERK inh: 3.1*

Results for Cc1ccccc1NC(=S)N=Nc1c(O)n(C)c2ccc(S(=O)(=O)N3CCOCC3)cc12 ?
eIF4H inh: 5; eIF4E 4G PPI: -4; PABP polyA inh: -2; PABP1 MLLE inh: 30; PERK inh: -2

What do the screens show for `O=C1C2C3C=CC(CC3)C2C(=O)N1c1ccc([N+](=O)[O-])cc1` (stereo not drawn)?
eIF4H inh: 0; PABP polyA inh: 1; PABP1 MLLE inh: 5

What do the screens show for `O=C(CSc1nnc(-c2ccco2)c(-c2ccco2)n1)Nc1ccccc1`?
eIF4H inh: 96*; eIF4E 4G PPI: 19; PABP polyA inh: 91*; PABP1 MLLE inh: 16; PERK inh: 1

What do the screens show for `O=C(O)CSc1cc(NS(=O)(=O)c2ccc(Cl)cc2)c2ccccc2c1O`?
eIF4H inh: -2; PABP polyA inh: 16; PABP1 MLLE inh: 40*

How did CCOc1ccccc1CNc1ccc(O)cc1 do in these assays?
eIF4H inh: 51; eIF4E 4G PPI: 3; PABP polyA inh: 36*; PABP1 MLLE inh: 4; PERK inh: 0

How did C/C(=N\NC(=S)NCCc1ccccc1)c1ccc(O)cc1O do in these assays?
eIF4H inh: 1; PABP polyA inh: -2; PABP1 MLLE inh: 40*

What do the screens show for `COc1ccc(-n2ccnc(SCC(=O)NC3CCCC3)c2=O)cc1OC`?
PABP1 MLLE inh: 51*

Results for CCOC(=O)c1cnn(C(=O)c2ccccc2)c1N ?
eIF4H inh: -12; eIF4E 4G PPI: 45*[fluorescence artefact?]; PABP polyA inh: -3; PABP1 MLLE inh: -11; PERK inh: 0

What do the screens show for `CCN(CC)S(=O)(=O)c1cc(NC(=O)C(C)N2CCc3ccccc32)ccc1C` (stereo not drawn)?
eIF4H inh: active; eIF4E 4G PPI: 1; PABP polyA inh: 72; PABP1 MLLE inh: -11; PERK inh: -1

Results for CC(=O)NCCn1c(C)cc2ccccc21 ?
eIF4H inh: 94*; eIF4E 4G PPI: -3; PABP polyA inh: 93*; PABP1 MLLE inh: 27

What do the screens show for `CN1C(=O)Cc2cc(S(=O)(=O)Nc3ccc(N4CCOCC4)cc3)ccc21`?
eIF4H inh: -9; PABP polyA inh: -20; PABP1 MLLE inh: 5

Results for COC(=O)C1=C(O)/C(=C\c2ccc(O)c(OC)c2)N=C1C ?
eIF4H inh: 56*; eIF4E 4G PPI: -1; PABP polyA inh: 83*; PABP1 MLLE inh: -35; PERK inh: 1

Results for Cc1c(NC(=O)c2ccc(Br)o2)c(=O)n(-c2ccccc2)n1C ?
eIF4H inh: 4; eIF4E 4G PPI: -1; PABP polyA inh: 2; PABP1 MLLE inh: 1; PERK inh: 0

Results for O=C(O)c1ccc(-c2nc(-c3ccccc3)c(-c3cccs3)[nH]2)cc1 ?
eIF4H inh: -1; eIF4E 4G PPI: 1; PABP polyA inh: -1; PABP1 MLLE inh: 2; PERK inh: 4.3*

How did O=C(O)CCNC1CCCCC1 do in these assays?
eIF4H inh: -6; eIF4E 4G PPI: -13; PABP polyA inh: 8; PABP1 MLLE inh: 3; PERK inh: 0

How did O=C1CC(c2ccc(O)cc2)Oc2cc(O)cc(O)c21 (stereo not drawn) do in these assays?
eIF4H inh: -8; eIF4E 4G PPI: -1; PABP polyA inh: 8; PABP1 MLLE inh: -4; PERK inh: 1

What do the screens show for `COc1ccc(NC(=O)c2c3c(nc4ccccc24)CCC3)cc1S(=O)(=O)N1CCOCC1`?
eIF4H inh: 99; eIF4E 4G PPI: 19; PABP polyA inh: 8.5*; PABP1 MLLE inh: -15; PERK inh: 0

What do the screens show for `Cc1ccc2c(Cl)cc(Cl)c(OCC(=O)NC(=O)NCc3ccco3)c2n1`?
eIF4H inh: 8; eIF4E 4G PPI: -9; PABP polyA inh: 9; PABP1 MLLE inh: -12; PERK inh: -1

How did CNc1ccccc1 do in these assays?
PABP1 MLLE inh: 11

How did O=C(CSc1ccccn1)N1CCN(C(=O)CSc2ccccn2)CC1 do in these assays?
eIF4H inh: -2; PABP polyA inh: -6; PABP1 MLLE inh: 6

How did Cc1ccc(NC(=S)N/N=C2/CCCCc3ccccc32)cc1 do in these assays?
eIF4H inh: 18; eIF4E 4G PPI: -8; PABP polyA inh: 6; PABP1 MLLE inh: 42*; PERK inh: 0

Results for COC1OC(COC(=O)c2ccccc2)C(OC(=O)c2ccccc2)C1OC(=O)c1ccccc1 (stereo not drawn) ?
eIF4H inh: -12; PABP polyA inh: 0; PABP1 MLLE inh: 17

What do the screens show for `CCOC(=O)COn1c(=O)c(-c2ccc(F)cc2)[n+]([O-])c2ccccc21`?
eIF4H inh: -8; PABP polyA inh: 1; PABP1 MLLE inh: -13

How did CSc1ccc(C2C(C#N)=C(N)Oc3c2ccc(=O)c2c(C)oc(C)c32)cc1 (stereo not drawn) do in these assays?
eIF4H inh: 52*; eIF4E 4G PPI: -5; PABP polyA inh: 71*; PABP1 MLLE inh: -87; PERK inh: 1

What do the screens show for `CCOC(=O)c1c(NC(=O)C(Sc2ccccc2)c2ccccc2)sc(C(N)=O)c1C` (stereo not drawn)?
eIF4H inh: -10; eIF4E 4G PPI: -24; PABP polyA inh: 2; PABP1 MLLE inh: 19; PERK inh: 1

How did Cc1ccc(NC(=S)N=Nc2c(O)[nH]c3ccccc23)cc1 do in these assays?
eIF4H inh: 8; eIF4E 4G PPI: -5; PABP polyA inh: 11; PABP1 MLLE inh: 26; PERK inh: -1

How did O=c1/c(=C/c2ccco2)sc2n1CN(c1cccc(Br)c1)CN=2 do in these assays?
eIF4H inh: 51*; eIF4E 4G PPI: -16; PABP polyA inh: 74*; PABP1 MLLE inh: -83; PERK inh: 1

Results for COCc1cc(=O)n2[nH]c(N)nc2n1 ?
eIF4H inh: 6; eIF4E 4G PPI: -12; PABP polyA inh: 14; PABP1 MLLE inh: 0; PERK inh: 2

Results for CC(=O)c1ccc(NCC2COc3ccccc3O2)c([N+](=O)[O-])c1 (stereo not drawn) ?
eIF4H inh: 7; eIF4E 4G PPI: 4; PABP polyA inh: 5; PABP1 MLLE inh: 3; PERK inh: 0

What do the screens show for `Cc1ccc(NC(=O)CSc2nnc(-c3ccco3)c(-c3ccco3)n2)cc1`?
eIF4H inh: 100*; eIF4E 4G PPI: 1; PABP polyA inh: 89*; PABP1 MLLE inh: 21; PERK inh: 1

Results for Cc1ccc(Cc2c(-c3ccc(F)cc3)nc3c(Cl)cc(C(F)(F)F)cn23)cc1 ?
PABP1 MLLE inh: 14

Results for c1ccc(N2CCN(Cc3cnc(N4CCOCC4)s3)CC2)cc1 ?
eIF4H inh: -1; eIF4E 4G PPI: 1; PABP polyA inh: 22; PABP1 MLLE inh: -3; PERK inh: 1

How did Cc1ccc(N(CC(N)=O)C2SC(=O)N(Cc3ccccc3)C2=O)cc1 (stereo not drawn) do in these assays?
eIF4H inh: -2; eIF4E 4G PPI: -9; PABP polyA inh: -2; PABP1 MLLE inh: 42*; PERK inh: 1
